Experimental data reported in PubChem BioAssay (Tox21).
Values joined by “and” are separate entries in the source; they are usually repeats but may differ in a detail not shown here. Equal entries are not always repeated. Inconclusive results are not listed. Active and inactive are the calls of the source. Unless noted, calls come from the whole dose curve; as a rule, active = well fitted curve in the direction sought with a large enough effect in the repeat runs; inconclusive = weak or mixed curves; inactive = no such curve, though single readings can be large; an effect the other way counts as inactive or inconclusive.

Tests used:
[1] = qHTS assay to identify small molecule agonists of the RXR signaling pathway - cell viability counter screen (AID 1159529); note: nearly all actives have a fitted effect of over 50% in size; note: potency is the fitted concentration of half-maximal effect; for activity change, negative = cytotoxicity: series mostly up to about 77 µM
In short: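 Cell viability is measured by CellTiter-Glo luminescence, 30 min at room temperature, in wells already read for beta-lactamase. Engineered HEK 293T cells (RXR-alpha-UAS-bla) are dosed 16 hr at 37 C. Tetraoctyl ammonium bromide serves as positive control.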

[2] = qHTS assay to identify small molecule antagonists of the retinoid acid receptor (RAR) signaling pathway - cell viability counter screen (AID 1159551); note: nearly all actives have a fitted effect of over 35% in size; note: potency is the fitted concentration of half-maximal effect
In short: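 In this counter screen, the RARE-luciferase line C3RL4 was exposed for 6 h at 37 C and 5% CO2 to compounds with retinol at 1 uM final. Cellular ATP, read by luminescence, served as the viability measure.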

[3] = qHTS assay to identify small molecule agonists of the retinoic acid receptor (RAR) signaling pathway (AID 1159553)
In short: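 In this cell-based screen, 1,000 C3RL4 cells per well were cultured overnight, dosed with test chemicals in DMSO for 6 hr, and assessed for RARE luciferase luminescence.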

[4] = qHTS assay to identify small molecule antagonists of the estrogen related receptor (ERR) signaling pathway from Tox21 library - cell viability counter screen (AID 1224834); note: nearly all actives have a fitted effect of over 30% in size; note: potency is the fitted concentration of half-maximal effect
In short: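 Counter screen run in ERR cells (2,000 cells/well): cells pre-incubated 6 h, then treated with compounds for 17.5 h at 37 C. Fluorescence was read 30 min after CellTiter-Fluor addition.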

[5] = target: Luciferin 4-monooxygenase (Photinus pyralis) (UniProt P08659); experiment: qHTS assay to identify small molecule inhibitors of firefly luciferase (AID 1224835); note: nearly all actives have a fitted effect of over 25% in size; note: potency is the fitted concentration of half-maximal effect; for activity change, negative = inhibition: series mostly up to about 120 µM
In short: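 Inhibition of purified Photinus luciferase is measured by luminescence. Substrate levels (D-luciferin, ATP) sit at their KM values. Each compound is tested in a concentration series.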

[6] = qHTS assay to identify small molecule agonists of the constitutive androstane receptor (CAR) signaling pathway - cell viability counter screen (AID 1224836); note: nearly all actives have a fitted effect of over 45% in size; note: potency is the fitted concentration of half-maximal effect; for viability change, negative = cytotoxic: series mostly up to about 92 µM
In short: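 Counter screen multiplexed with the CAR reporter readout: HepG2 cells co-transfected with hCAR and the CYP2B6-2.2kb construct receive a 15-concentration compound series and 0.75 uM PK11195 (final), then CellTiter-Fluor fluorescence is read after 23 h.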

[7] = qHTS assay to identify small molecule antagonists of the constitutive androstane receptor (CAR) signaling pathway - cell viability counter screen (AID 1224837); note: nearly all actives have a fitted effect of over 45% in size; note: potency is the fitted concentration of half-maximal effect; for activity change, negative = cytotoxicity: series mostly up to about 92 µM
In short: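 CITCO at 50 nM final was added alongside compounds (15 concentrations) to double-stable hCAR/CYP2B6-2.2kb HepG2 cells. Following 23 hr at 37 C, cell viability was quantified by CellTiter-Fluor fluorescence intensity.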

[8] = qHTS assay to identify small molecule antagonists of the estrogen related receptor signaling pathway with the pleiotropic PPARgamma coactivator (PGC) from Tox21 10K library - cell viability counter screen (AID 1224840; active = well fitted cell-killing curve with a large enough effect in the repeat runs, not every such curve was filed as active; note: nearly all actives have a fitted effect of over 40% in size)
In short: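 Readout: fluorescence intensity from CellTiter-Fluor after 30 min at 37 C/5% CO2. Preceded by 17.5 h treatment of PGC/ERR cells with DMSO-dissolved compounds, added 6 h post-seeding.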

[9] = qHTS assay to identify small molecule antagonists of the estrogen related receptor (ERR) signaling pathway - cell viability counter screen (AID 1224818); note: series mostly up to about 46 µM
In short: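 Viability of ERR cells, CellTiter-Fluor fluorescence; 17.5 h compound exposure at 37 C, DMSO vehicle; 30 min reagent incubation at 37 C/5% CO2.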

[10] = qHTS assay to identify small molecule antagonists of the estrogen related receptor signaling pathway with the pleiotropic PPARgamma coactivator (PGC) cell viability counter screen (AID 1224822; note: series mostly up to about 46 µM)
In short: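 17.5 h compound treatment of PGC/ERR cells at 37 C; readout CellTiter-Fluor fluorescence; run alongside the PGC/ERR antagonist screen to flag cytotoxic compounds.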

[11] = target: Thyrotropin receptor (Homo sapiens) (UniProt P16473); experiment: qHTS assay to identify small molecule agonists of the thyroid stimulating hormone receptor (TSHR) signaling pathway (AID 1224843; calls by dose curve; note: nearly all actives have a fitted effect of over 45% in size)
In short: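 Agonist activity read as cAMP rise via d2/cryptate HTRF competition, 1 h room-temperature detection, in HEK293 cells expressing TSHR. Fifteen-point titrations, each run in triplicate, with a 30 min room-temperature incubation beforehand.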

[12] = target: Nuclear receptor subfamily 1 group I member 3 (Homo sapiens) (UniProt Q14994); experiment: qHTS assay to identify small molecule antagonists of the constitutive androstane receptor (CAR) signaling pathway (AID 1224838); note: nearly all actives have a fitted effect of over 40% in size
In short: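 Inhibition of CITCO-driven (50 nM final) CYP2B6 reporter expression is measured in HepG2 cells stably carrying hCAR. Fifteen compound concentrations are applied for 24 h at 37 C, followed by luciferase luminescence.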

[13] = target: Nuclear receptor subfamily 1 group I member 3 (Homo sapiens) (UniProt Q14994); experiment: qHTS assay to identify small molecule agonists of the constitutive androstane receptor (CAR) signaling pathway (AID 1224839); note: series mostly up to about 92 µM; nearly all actives have a fitted effect of over 15% in size
In short: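 A 15-concentration quantitative screen uses HepG2 cells co-transfected stably with human CAR and CYP2B6-2.2kb reporter. Treatment lasts 24 h with 0.75 uM PK11195 final present; ONE-Glo luminescence is the signal.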

[14] = qHTS assay to identify small molecule antagonists of the estrogen related receptor signaling pathway with the pleiotropic PPARgamma coactivator (PGC) from Tox21 10K library (AID 1224841; call rule not given here; note: actives are mostly falling curves and most rising ones were filed inactive; nearly all actives have a fitted effect of over 50% in size; note: potency is the fitted concentration of half-maximal effect; for activity, negative = inhibition: series mostly up to about 92 µM)
In short: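 One-Glo luminescence, measured after half an hour at room temperature, quantified reporter output of PGC/ERR cells. These had been plated at 2,000 per well, incubated 6 h, dosed with compounds in DMSO, then kept 18 h at 37 C.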

[15] = qHTS assay to identify small molecule agonists of the estrogen related receptor signaling pathway with the pleiotropic PPARgamma coactivator (PGC) from Tox21 10K library (AID 1224842); note: nearly all actives have a fitted effect of over 15% in size
In short: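 Luminescence from One-Glo (30 min, room temperature) measured after PGC/ERR cells had 18 h at 37 C with pinned compound (23 nL in DMSO). Cells had been seeded at 2,000 per well and pre-incubated 6 h.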

[16] = qHTS assay to identify small molecule antagonists of the estrogen related receptor (ERR) signaling pathway (AID 1224819; note: series mostly up to about 46 µM; nearly all actives have a fitted effect of over 50% in size)
In short: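 Seed ERR cells 2,000/well; rest 6 h at 37 C/5% CO2; pin compounds in DMSO; incubate 18 h at 37 C; add One-Glo; wait 30 min at room temperature; measure luminescence.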

[17] = test system: estrogen-related receptor alpha (ERRalpha) with PGC-1alpha coactivator, human; experiment: qHTS assay to identify small molecule antagonists of the estrogen related receptor signaling pathway with the pleiotropic PPARgamma coactivator (PGC) (AID 1224821; calls by dose curve;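 note: series mostly up to about 46 µM; lower luminescence signal means antagonism of PGC/ERR signalling; nearly all actives have a fitted effect of over 50% in size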)
In short: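 Luminescence from One-Glo luciferase reagent (30 min, room temperature) measured after 18 h compound treatment at 37 °C. Cells carry the PGC/ERR reporter and were seeded 6 h prior to dosing.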

[18] = qHTS assay to identify small molecule agonists of the estrogen related receptor signaling pathway with the pleiotropic PPARgamma coactivator (PGC) (AID 1224823)
In short: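 Luminescence from One-Glo reagent (30 min, room temperature) was read after 18 h compound treatment at 37 C of PGC/ERR cells plated 6 h beforehand; compounds delivered in DMSO by pin tool.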

[19] = qHTS assay to identify small molecule antagonists of the retinoic acid receptor (RAR) signaling pathway (AID 1159552; note: nearly all actives have a fitted effect of over 50% in size)
In short: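 Quantitative HTS in C3RL4 RARE-luciferase reporter cells. Compounds were added with 1 uM (final) retinol; luminescence was read after 6 hr.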
% is set by controls: 0 for no effect and ±100 for the full control effect.

Nuclear receptor subfamily 1 group I member 3 (Homo sapiens), sequence (Q14994 whole entry, looked up): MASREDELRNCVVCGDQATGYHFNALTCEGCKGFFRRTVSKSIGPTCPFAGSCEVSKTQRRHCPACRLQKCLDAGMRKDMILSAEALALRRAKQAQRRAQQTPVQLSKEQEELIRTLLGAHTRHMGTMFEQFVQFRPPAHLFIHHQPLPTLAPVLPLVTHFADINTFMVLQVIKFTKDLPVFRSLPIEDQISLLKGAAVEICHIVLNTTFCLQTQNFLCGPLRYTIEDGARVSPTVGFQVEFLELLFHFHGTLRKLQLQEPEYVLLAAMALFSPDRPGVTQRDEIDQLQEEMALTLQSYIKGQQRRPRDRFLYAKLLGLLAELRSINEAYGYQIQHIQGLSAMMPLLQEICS
Thyrotropin receptor (Homo sapiens), sequence (P16473 whole entry, looked up): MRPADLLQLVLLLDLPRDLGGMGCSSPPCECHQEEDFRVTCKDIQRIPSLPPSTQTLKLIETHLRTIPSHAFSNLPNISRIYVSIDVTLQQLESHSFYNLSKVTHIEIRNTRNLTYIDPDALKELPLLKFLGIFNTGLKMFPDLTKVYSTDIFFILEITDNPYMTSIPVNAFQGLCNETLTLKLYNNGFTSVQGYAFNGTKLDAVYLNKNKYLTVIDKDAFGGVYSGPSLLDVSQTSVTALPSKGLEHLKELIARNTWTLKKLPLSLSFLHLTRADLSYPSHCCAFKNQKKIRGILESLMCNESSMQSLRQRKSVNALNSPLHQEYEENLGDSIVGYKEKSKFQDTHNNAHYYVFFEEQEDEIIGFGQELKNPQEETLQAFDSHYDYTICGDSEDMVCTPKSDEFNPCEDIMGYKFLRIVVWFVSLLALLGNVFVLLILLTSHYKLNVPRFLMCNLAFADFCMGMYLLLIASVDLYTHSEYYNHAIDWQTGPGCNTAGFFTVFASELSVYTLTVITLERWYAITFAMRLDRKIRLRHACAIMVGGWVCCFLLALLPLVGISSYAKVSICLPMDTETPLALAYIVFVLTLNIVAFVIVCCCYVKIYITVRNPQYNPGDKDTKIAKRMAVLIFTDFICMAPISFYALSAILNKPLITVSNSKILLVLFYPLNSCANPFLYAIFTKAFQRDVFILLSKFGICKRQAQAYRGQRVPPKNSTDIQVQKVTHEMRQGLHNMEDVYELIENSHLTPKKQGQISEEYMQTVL
Luciferin 4-monooxygenase (Photinus pyralis), sequence (P08659 whole entry, looked up): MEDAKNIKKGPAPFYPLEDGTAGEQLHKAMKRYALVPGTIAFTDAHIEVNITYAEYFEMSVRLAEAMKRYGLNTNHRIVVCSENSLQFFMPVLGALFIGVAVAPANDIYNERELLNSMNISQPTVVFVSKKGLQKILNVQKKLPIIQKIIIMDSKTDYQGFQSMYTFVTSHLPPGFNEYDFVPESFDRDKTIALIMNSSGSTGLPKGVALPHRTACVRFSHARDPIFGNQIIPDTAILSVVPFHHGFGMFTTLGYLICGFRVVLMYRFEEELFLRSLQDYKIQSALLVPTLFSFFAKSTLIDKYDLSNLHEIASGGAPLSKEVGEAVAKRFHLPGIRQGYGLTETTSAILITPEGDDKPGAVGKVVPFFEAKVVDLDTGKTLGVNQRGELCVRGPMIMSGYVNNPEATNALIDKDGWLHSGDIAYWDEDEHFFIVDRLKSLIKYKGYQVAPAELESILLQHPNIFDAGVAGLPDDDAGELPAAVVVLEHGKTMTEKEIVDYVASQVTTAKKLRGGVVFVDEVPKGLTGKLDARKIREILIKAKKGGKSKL

C[N+](C)(C)CCOC(=O)C(O)(c1ccccc1)c1ccccc1
inactive: Potency [1] | Potency [2] | Potency [3] | Potency [4] | Potency [5] | Potency [6] | Potency [7] | Potency [8]

COc1ccccc1N1CCNCC1
inactive: Potency [1] | Potency [2] | outcome [9] | outcome [10] | Potency [4] | Potency [5] | Potency [6] | Potency [7] | Potency [8] | Potency [11]

CC[N+]1(CCOC(=O)C(O)(c2ccccc2)c2ccccc2)CCCCC1
inactive: Potency [1] | Potency [2] | Potency [4] | Potency [5] | Potency [6] | Potency [7] | Potency [12] | Potency [13] | Potency [11]

CC1(C)CC(=O)CC(C)(C)N1[O]
inactive: Potency [1] | Potency [2] | Potency [4] | Potency [5] | Potency [6] | Potency [7] | Potency [12] | Potency [13] | Potency [14] | Potency [15] | Potency [11]

CC(C)CCCCCCCOC(=O)c1ccccc1C(=O)OCCCCCCCC(C)C
inactive: Potency [1] | Potency [2] | Potency [4] | Potency [5] | Potency [6] | Potency [7] | Potency [12] | Potency [8] | Potency [14] | Potency [15] | Potency [11]

CCC1(C2=NCCN2)Cc2ccccc2O1 (centres undefined)
inactive: Potency [1] | Potency [2] | outcome [9] | outcome [16] | outcome [17] | outcome [10] | outcome [18] | Potency [4] | Potency [5] | Potency [6] | Potency [7] | Potency [8] | Potency [14] | Potency [15] | Potency [11]

FC(Cl)(Cl)C(F)(Cl)Cl
inactive: Potency [1] | Potency [2] | Potency [3] | Potency [4] | Potency [6] | Potency [7] | Potency [12] | Potency [13] | Potency [8] | Potency [11]

Cc1nnc(-c2ccccc2)c(=O)n1N
inactive: Potency [1] | Potency [2] | Potency [3] | Potency [4] | Potency [6] | Potency [7] | Potency [12] | Potency [13] | Potency [8] | Potency [11]

CCOC(=O)c1cncn1C(C)c1ccccc1 (centres undefined)
inactive: Potency [1] | Potency [2] | Potency [4] | Potency [5] | Potency [6] | Potency [7] | Potency [12] | Potency [8] | Potency [14] | Potency [15] | Potency [11]

CCC1CCC(=O)O1 (centres undefined)
inactive: Potency [1] | Potency [2] | Potency [3] | Potency [4] | Potency [5] | Potency [6] | Potency [7] | Potency [8] | Potency [11]

CCCCCCCCCCCCN=C(N)N
inactive: activity change, negative = cytotoxicity [1] -15.3% [at 2.72 µM] | activity change, negative = cytotoxicity [2] 2.05% [at 3.27 µM] | activation [3] -2.89% [at 3.75 µM] | viability change, negative = cytotoxic [4] 1.13% [at 3.27 µM] | activity change, negative = inhibition [5] 0.224% [at 4.07 µM] | viability change, negative = cytotoxic [6] 0.263% [at 3.27 µM] | activity change, negative = cytotoxicity [7] -5.88% [at 3.26 µM] | activity, negative = inhibition [12] 9.02% [at 3.26 µM] | viability change, negative = cytotoxic [8] 2.19% [at 3.27 µM] | activation [11] 5.05% [at 3.27 µM]

CN1C[C@H](C(=O)N[C@]2(C)O[C@@]3(O)[C@@H]4CCCN4C(=O)[C@H](Cc4ccccc4)N3C2=O)C=C2c3cccc4[nH]cc(c34)C[C@H]21
inactive: Potency [2] | Potency [6] | Potency [7] | Potency [12] | Potency [8]
active: Potency [1] 22 µM | Potency [4] 24.4 µM and 9.01 µM | Potency [5] 40.1 µM

N#CC(C#N)=Cc1ccc(O)c(O)c1
inactive: Potency [1] | Potency [2] | outcome [9] | outcome [10] | Potency [4] | Potency [6] | Potency [7] | Potency [12] | Potency [13] | Potency [11]

CCCC1CCCCN1 (centres undefined)
inactive: Potency [1] | Potency [2] | Potency [4] | Potency [5] | Potency [6] | Potency [7] | Potency [13] | Potency [8] | Potency [11]

C=CCSSCC=C
inactive: Potency [1] | Potency [19] | Potency [3] | Potency [4] | Potency [5] | Potency [6] | Potency [7] | Potency [12] | Potency [13] | Potency [8]

CCCCCCCCn1sccc1=O
inactive: Potency [15]
active: Potency [1] 1.95 µM and 2.04 µM | Potency [2] 68.7 µM and 64.1 µM | Potency [4] 27.4 µM and 16.1 µM | Potency [5] 35.7 µM and 41.8 µM | Potency [6] 61.3 µM and 25.5 µM | Potency [7] 30.7 µM and 5.71 µM | Potency [14] 30.7 µM
